Reference: PubChem BioAssay AID1159580 (chemical genetic matrix, 2015)
Screen size: about 5,500 compounds; about 2,000 (36%) were called active. Another 18% or so got no clear call; they are omitted. Cut-off read from the data, not from the text of the source: active = normalized growth mostly below about 0.91 (no sharp cut-off); inconclusive = no clear call, values can overlap the other calls; inactive = mostly above about 0.92. The list shows a part of the results.

Experiment: chemical genetic growth profiling, strain panel (AID 1159580);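 note: tested at 20 µM; growth read once vehicle control cultures reached saturation at 30 °C; 1 = growth at the plate median or of vehicle wells; lower values mean less growth of the strain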
Details: S. cerevisiae deletion strains, growth OD

Measured: normalized growth

O=C(/C=C/c1ccc(O)cc1)c1ccccc1O
active: locus YAL021C, strain ccr4, stronger effect = lower value 0.762 | locus YAL026C, strain drs2, stronger effect = lower value 0.359 | locus YAL030W, strain snc1, stronger effect = lower value 0.359 | locus YBL061C, strain skt5, stronger effect = lower value 0.366 | locus YBR009C, strain hhf1, stronger effect = lower value 0.25 | locus YBR023C, strain chs3, stronger effect = lower value 0.452 | locus YBR171W, strain sec66, stronger effect = lower value 0.774 | locus YBR231C, strain swc5, stronger effect = lower value 0.382 | locus YBR279W, strain paf1, stronger effect = lower value 0.423 | locus YCL011C, strain gbp2, stronger effect = lower value 0.366 | locus YCL016C, strain dcc1, stronger effect = lower value 0.446 | locus YCL061C, strain MRC1, stronger effect = lower value 0.484 | locus YCL069W, strain vba3, stronger effect = lower value 0.256 | locus YCR088W, strain abp1, stronger effect = lower value 0.639 | locus YDL005C, strain med2, stronger effect = lower value 0.759 | locus YDL040C, strain nat1, stronger effect = lower value 0.683 | locus YDR001C, strain nth1, stronger effect = lower value 0.552 | locus YDR069C, strain doa4, stronger effect = lower value 0.859 | locus YDR137W, strain rgp1, stronger effect = lower value 0.255 | locus YDR159W, strain sac3, stronger effect = lower value 0.305 | locus YDR195W, strain ref2 1.15 [resistant] | locus YDR297W, strain sur2, stronger effect = lower value 0.554 | locus YDR334W, strain swr1, stronger effect = lower value 0.301 | locus YDR335W, strain msn5, stronger effect = lower value 0.382 | locus YDR392W, strain spt3, stronger effect = lower value 0.103 | locus YEL003W, strain gim4, stronger effect = lower value 0.236 | locus YEL037C, strain rad23, stronger effect = lower value 0.667 | locus YEL061C, strain CIN8 (second series), stronger effect = lower value 0.175 | locus YER015W, strain faa2, stronger effect = lower value 0.469 | locus YER016W, strain bim1, stronger effect = lower value 0.478 | locus YER111C, strain swi4, stronger effect = lower value 0.126 | locus YER155C, strain BEM2 (second series), stronger effect = lower value 0.128 | locus YFR010W, strain ubp6, stronger effect = lower value 0.768 | locus YGL167C, strain pmr1, stronger effect = lower value 0.703 | locus YGL173C, strain kem1, stronger effect = lower value 0.585 | locus YGL227W, strain vid30, stronger effect = lower value 0.169 | locus YGL240W, strain doc1, stronger effect = lower value 0.453 | locus YGL253W, strain hxk2, stronger effect = lower value 0.2 | locus YHR013C, strain ard1, stronger effect = lower value 0.441 | locus YHR027C, strain rpn1, stronger effect = lower value 0.624 | locus YHR030C, strain SLT2, stronger effect = lower value 0.0955 | locus YHR079C, strain IRE1, stronger effect = lower value 0.119 | locus YHR142W, strain chs7, stronger effect = lower value 0.14 | locus YJL092W, strain hpr5, stronger effect = lower value 0.586 | locus YJL095W, strain BCK1 (second series), stronger effect = lower value 0.202 | locus YJL095W, strain BCK1, stronger effect = lower value 0.105 | locus YJL115W, strain asf1, stronger effect = lower value 0.684 | locus YJL129C, strain trk1, stronger effect = lower value 0.463 | locus YJL154C, strain vps35, stronger effect = lower value 0.582 | locus YJL164C, strain tpk1, stronger effect = lower value 0.275 | locus YJL166W, strain qcr8, stronger effect = lower value 0.228 | locus YJL187C, strain SWE1, stronger effect = lower value 0.355 | locus YJR066W, strain TOR1, stronger effect = lower value 0.0115 | locus YKL160W, strain elf1, stronger effect = lower value 0.229 | locus YKR026C, strain gcn3, stronger effect = lower value 0.759 | locus YKR091W, strain srl3, stronger effect = lower value 0.71 | locus YLL001W, strain dnm1, stronger effect = lower value 0.488 | locus YLL026W, stronger effect = lower value 0.325 | locus YLL041C, strain sdh2, stronger effect = lower value 0.499 | locus YLR027C, strain aat2, stronger effect = lower value 0.271 | locus YLR113W, strain HOG1, stronger effect = lower value 0.125 | locus YLR221C, strain rsa3, stronger effect = lower value 0.229 | locus YLR258W, strain gsy2, stronger effect = lower value 0.426 | locus YLR262C, strain YPT6 (second series), stronger effect = lower value 0.301 | locus YLR320W, strain mms22, stronger effect = lower value 0.145 | locus YLR342W, strain FKS1, stronger effect = lower value 0.315 | locus YLR357W, strain rsc2, stronger effect = lower value 0.726 | locus YLR370C, strain arc18, stronger effect = lower value 0.713 | locus YLR384C, strain iki3, stronger effect = lower value 0.761 | locus YML120C, strain ndi1, stronger effect = lower value 0.246 | locus YMR058W, strain fet3, stronger effect = lower value 0.383 | locus YMR125W, strain sto1, stronger effect = lower value 0.171 | locus YMR129W, stronger effect = lower value 0.656 | locus YMR205C, strain PFK2, stronger effect = lower value 0.248 | locus YMR231W, strain pep5, stronger effect = lower value 0.529 | locus YNL071W, strain lat1, stronger effect = lower value 0.0982 | locus YNL183C, strain NPR1, stronger effect = lower value 0.00476 | locus YNL209W, strain ssb2, stronger effect = lower value 0.652 | locus YNL248C, strain rpa49, stronger effect = lower value 0.379 | locus YNL322C, strain KRE1 (second series), stronger effect = lower value 0.506 | locus YNR049C, strain mso1, stronger effect = lower value 0.569 | locus YOR001W, strain rrp6, stronger effect = lower value 0.385 | locus YOR070C, strain gyp1, stronger effect = lower value 0.331 | locus YOR080W, strain dia2, stronger effect = lower value 0.766 | locus YOR083W, strain WHI5, stronger effect = lower value 0.366 | locus YOR106W, strain vam3, stronger effect = lower value 0.321 | locus YOR231W, strain MKK1, stronger effect = lower value 0.102 | locus YOR265W, strain rbl2, stronger effect = lower value 0.584 | locus YOR270C, strain vph1, stronger effect = lower value 0.285 | locus YOR290C, strain snf2, stronger effect = lower value 0.214 | locus YPL051W, strain arl3, stronger effect = lower value 0.325 | locus YPL078C, strain atp4, stronger effect = lower value 0.256 | locus YPL106C, strain sse1, stronger effect = lower value 0.609 | locus YPL240C, strain hsp82, stronger effect = lower value 0.325 | locus YPL256C, strain CLN2, stronger effect = lower value 0.103
